# Screening data (PubChem BioAssay)
# MCF10A rerep = DNA re-replication induction in MCF 10a cells | MCF 10A DNA re-replication, Hoechst nuclear intensity, 48 h | Potency, µM (series often up to 46.1 µM), hits mostly activators | AID 624296 | actives 2.9% (n = 350,000); further: nearly all actives have a fitted effect of over 50% in size
# RORgamma inh = inhibitors of mouse ROR gamma transcriptional activity; actives 5.4% (n = 310,000); P51450; Potency, µM (doses to about 53.6 µM), most hits filed as inhibitors; Drosophila S2 Gal4-RORgamma UAS-luciferase reporter, 20 h; further: nearly all actives have a fitted effect of over 60% in size
# Target sequence (P51450 whole entry, looked up, the tested form may be a part): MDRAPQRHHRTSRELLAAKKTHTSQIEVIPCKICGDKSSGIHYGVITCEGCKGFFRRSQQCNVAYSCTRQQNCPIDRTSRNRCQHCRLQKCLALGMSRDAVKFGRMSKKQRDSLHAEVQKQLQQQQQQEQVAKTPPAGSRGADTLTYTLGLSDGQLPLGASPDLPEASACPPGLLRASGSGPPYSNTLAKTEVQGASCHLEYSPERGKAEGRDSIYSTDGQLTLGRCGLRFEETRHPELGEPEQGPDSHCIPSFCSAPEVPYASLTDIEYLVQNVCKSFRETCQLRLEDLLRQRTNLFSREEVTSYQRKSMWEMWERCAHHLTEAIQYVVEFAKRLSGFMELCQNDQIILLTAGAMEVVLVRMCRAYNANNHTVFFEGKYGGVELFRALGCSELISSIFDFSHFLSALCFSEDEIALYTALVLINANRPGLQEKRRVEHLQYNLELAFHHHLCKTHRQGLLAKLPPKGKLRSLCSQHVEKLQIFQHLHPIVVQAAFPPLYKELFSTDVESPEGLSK
#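 Drosophila Schneider cells stably carrying a metallothionein-driven Gal4 DBD–ROR gamma fusion and a UAS-Photinus luciferase reporter were exposed to compound for 1 hr, then induced with copper sulfate (700 uM final) for 20 hr at ambient temperature before luminescence reading.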
# KB-V1 cytotox = kills drug-selected multidrug resistant KB-V1 cells | AID 1347076 | KB-V1 MDR cells viability, CellTiter-Glo, 72 h | actives 3.4% (n = 400,000) | Potency, µM (highest dose often 46.1 µM), hits mostly cytotoxic; further: nearly all actives have a fitted effect of over 60% in size
#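 Following 72 h at 37 degrees C with compound, KB-V1 cell viability was read by CellTiter-Glo luminescence, medium being phenol-red-free DMEM plus 10% FBS; concentration-response parameters came from normalized, curve-fitted qHTS data.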
# SW480 rerep = DNA re-replication induction in SW480 cells; SW480 DNA re-replication, Hoechst DNA content imaging, 48 h; Potency, µM (doses to about 46.1 µM), usual class: activators; actives 1.8% (n = 340,000); further: nearly all actives have a fitted effect of over 55% in size
#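 Cells (250 per well) received 23 nL compound or DMSO by pin tool and were kept 48 hr at 37 C, 5% CO2. Nuclei were then stained with Hoechst for 40 min and scanned for DNA content.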
# VP16 counter = inhibits Gal4-VP16 luciferase reporter, ROR gamma counter-screen | Drosophila S2 Gal4-VP16 UAS-luciferase, luminescence, 20 h | actives 3.5% (n = 310,000) | Potency, µM (doses to about 53.6 µM), usual class: inhibitors;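 further: Gal4-VP16 expression switched on by copper sulfate through the metallothionein promoter; nearly all actives have a fitted effect of over 50% in size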
# KB-3-1 tox = KB-3-1 parental cell cytotoxicity | KB-3-1 viability, CellTiter-Glo ATP luminescence, 72 h | Potency, µM (top dose mostly 46.1 µM), usual class: cytotoxic | actives 1.4% (n = 400,000) | AID 1347075; further: nearly all actives have a fitted effect of over 60% in size
#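 Cytotoxicity measured as CellTiter-Glo luminescence after 72 h at 37 C. Compound titrations were pinned onto drug-naive KB-3-1 parental adenocarcinoma cells grown in DMEM with 10% FBS, and normalized data fitted to concentration-response curves.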
# A number is an active result; n = inactive; u = inconclusive; x = no result given; [ ] = dose if it differs, or a comment. Most compounds without a hit are left out; they make up all but 10% or so of the library. The call rests on the fitted dose curve; in most records, active means well fitted curve in the direction sought with a large enough effect; inconclusive means small, poorly fitted or top-dose-only effect, or another doubt; inactive means no such curve, though single readings can be large; an effect the other way counts as inactive or inconclusive.
SMILES,MCF10A rerep,RORgamma inh,KB-V1 cytotox,SW480 rerep,VP16 counter,KB-3-1 tox
FC(F)(F)c1cccc(N2CCN(c3nc4ccccc4n4cnnc34)CC2)c1,x,x,n,x,x,n
CC1(c2nnnn2-c2ccc3c(c2)OCCO3)CCC(=O)N1CCCn1ccnc1 (stereo unspecified),x,x,n,x,x,n
CCN(CC)C(=O)c1ccc2nc(-c3ccccc3)c(-c3ccccc3)nc2c1,n,n,4.1µM,n,n,u
CC1(C)Oc2ccc(NC(=O)C3COc4ccccc4O3)cc2O1 (stereo unspecified),n,n[10 µM],n,n,u,n
CC(C)(C)Nc1c2ccccc2nc2ccccc12,15µM,n,n,23µM,n,n
CC1(C)O[C@H]2[C@@H](O1)[C@@H](C(=O)Nc1ccccc1C(F)(F)F)O[C@@H]1OC(C)(C)O[C@@H]12,x,x,u,x,x,n
CC1CCN(CC(=O)n2c3c(c4ccccc42)CCCC3)CC1,n,n,n,n,n,n
CN(CC(=O)NC(=O)NCc1ccco1)Cc1nc2ccccc2c(=O)[nH]1,u,1µM,n,5.2µM,3.5µM,n
CCc1ccc(CNC(=O)C2CCCN(S(=O)(=O)c3ccc4c(ccn4C)c3)C2)cc1 (stereo unspecified),x,x,n,x,x,n
C/C(=N\S(=O)(=O)c1ccc(C)cc1)NC(=S)Nc1ccccc1,n,11.2µM,u,n,n,n
COc1ccc(S(=O)(=O)N(CC(=O)Nc2ccccc2Br)Cc2ccccc2)cc1,x,x,u,x,x,16µM
Cc1ccc(SCCNC(=S)Nc2cc(C)ccc2C)cc1,u,6.31µM,u,n,7.94µM,n
N=c1c(C(=O)NCC2CCCO2)cc2c(=O)n3ccccc3nc2n1Cc1ccccc1 (stereo unspecified),3.7µM,n,n,2.6µM,n,n
C=CCN(c1ccccc1)S(=O)(=O)c1cccc(C(=O)Nc2ccncc2)c1,n,x,u,n,x,n
CCCS(=O)(=O)c1c(S(=O)(=O)CCC)c2cc(CC)ccn2c1C(=O)c1ccc(OC)cc1,x,x,n,x,x,n
O=C(NCCN1CCOCC1)c1ccc(NC(=O)c2ccc(Br)o2)cc1,x,x,n,x,x,u
CCc1nc2ccc(C(=O)NCc3ccc(N(C)C)cc3)cc2nc1CC,x,x,n,x,x,n
O=C(Nc1cccc(C(F)(F)F)c1)N1CCC(c2nc(-c3ccc(F)cc3)no2)CC1,u,n,2.6µM,n,u,n
Cc1nc(N)ncc1-c1ccc2c(c1)OCO2,n,n,12µM,n,n,u
Cc1cc(C)c2c(=O)n(CC(=O)Nc3cccc(Cl)c3C)sc2n1,u,u,u,u,3.2µM,u
Cc1c(Cl)cccc1NC(=S)NCCN1CCOCC1,n,u,n,n,n,n
Oc1cccc2ccc(/C=C/c3cccs3)nc12,u,13µM,n,11µM,u,u
CCOc1ccc(C2=CSC3=NCCN23)cc1,n,n,n,n,n,n
O=C(CSC1=Nc2ccccc2C2CC=NN12)Nc1ccc(F)c(F)c1F (stereo unspecified),20.6µM,x,n,n,x,n
CCOC(=O)c1c(C)nc2sc(C(=O)Nc3ccc(C(C)=O)cc3)c(N)c2c1-c1ccc(OC)cc1,n,n,u,2.3µM,n,u
SMILES,MCF10A rerep,RORgamma inh,KB-V1 cytotox,SW480 rerep,VP16 counter,KB-3-1 tox
COc1cc(NC(=O)CSc2nncn2C)c(C)cc1[N+](=O)[O-],n,n,n,u,n,u
CCOC(=O)c1c(Nc2ccc(O)cc2)nnc(-c2ccccc2)c1-c1ccccc1,x,x,n,x,x,n
COC(=O)[C@@]1(Cc2ccc(OC)cc2)[C@H]2c3cc(C(=O)N(C)C)n(Cc4ccc(OC)c(OC)c4)c3C[C@H]2CN1C(=O)c1ccccc1,x,n,x,x,n,x
CCOC(=O)C1=C(C)Nc2nc(=S)[nH]n2C1c1ccc(Cl)cc1 (stereo unspecified),n,10µM,n,n,n,n
CCN(CC)c1ccc(Nc2nc(N3CCOCC3)c3ccccc3n2)cc1,u,n,2.59µM,u,11.2µM,8.2µM
Cc1ccc(C(=O)/C=C/c2ccccc2)o1,u,n,u,n,n,u
Cn1c(=O)n(C)c2cc([N+](=O)[O-])c(N3CCN(C(=O)c4ccccc4Cl)CC3)cc21,n,n,16.4µM,n,n,23.1µM
Oc1c(N=NC(=S)Nc2ccccc2F)c2ccccc2n1Cc1ccc(F)cc1,n,2.8µM,n,n,3.5µM,n
